From PubChem BioAssay (NCATS)
Records with an inconclusive call do not appear. The source made the active and inactive calls. Calls follow the shape of the dose curve; as a rule, active = well fitted curve in the direction sought with a large enough effect; inconclusive = small, poorly fitted or top-dose-only effect, or another doubt; inactive = no such curve, though single readings can be large; an effect the other way counts as inactive or inconclusive.

Tests used:
[1] = Quantitative High-Throughput drug screen in 47 multiple myeloma cell lines against the NCATS MIPE library collection: Karpas25_ECACC cell viability assay (AID 1918968; also: nearly all actives have a fitted effect of over 35% in size)
Method in brief: (§1)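 Relative luminescence from CellTiter-Glo served as the viability signal, referenced to DMSO-treated (100%) and cell-free medium (0%) controls. Treatment lasted 48 hours at 37C with 500 cells per well.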

[2] = Quantitative High-Throughput drug screen in 47 multiple myeloma cell lines against the NCATS MIPE library collection: KMS12PE_JCRB cell viability assay (AID 1918972); also: nearly all actives have a fitted effect of over 30% in size
Method in brief: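 We plated 500 myeloma cells per well, pinned in MIPE 4.0 compounds, and incubated for 48 hours at 37C. ATP was then quantified with CellTiter-Glo, with DMSO and media-only wells defining 100% and 0%.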

[3] = Quantitative High-Throughput drug screen in 47 multiple myeloma cell lines against the NCATS MIPE library collection: KMS26_JCRB cell viability assay (AID 1918975); also: nearly all actives have a fitted effect of over 45% in size
Method in brief: (§2)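 Inhibition of cell viability is measured here. Each line was plated at 500 cells per well, treated with MIPE 4.0 drugs, kept 48 hours at 37C, then assayed for ATP content by CellTiter-Glo luminescence.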

[4] = Quantitative High-Throughput drug screen in 47 multiple myeloma cell lines against the NCATS MIPE library collection: MMM1_PLB cell viability assay (AID 1918976); also: nearly all actives have a fitted effect of over 35% in size
Method in brief: (§3)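 Plated at 500 cells per well, myeloma lines received MIPE 4.0 compounds by pin tool. Following 48 h culture at 37 °C, CellTiter-Glo luminescence gave viability relative to DMSO and media-only controls.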

[5] = Quantitative High-Throughput drug screen in 47 multiple myeloma cell lines against the NCATS MIPE library collection: NCIH929_DSMZ cell viability assay (AID 1918978); also: nearly all actives have a fitted effect of over 35% in size
Method in brief: as §3

[6] = Quantitative High-Throughput drug screen in 47 multiple myeloma cell lines against the NCATS MIPE library collection: KMS12BM_JCRB cell viability assay (AID 1918971); also: nearly all actives have a fitted effect of over 35% in size
Method in brief: as §2

[7] = Quantitative High-Throughput drug screen in 47 multiple myeloma cell lines against the NCATS MIPE library collection: KMS21BM_JCRB cell viability assay (AID 1918974); conditions: ATP luminescence, 48 h; viability: at 45.8 µM (top of the series) unless noted
Method in brief: as §1

[8] = Quantitative High-Throughput drug screen in 47 multiple myeloma cell lines against the NCATS MIPE library collection: MOLP8_DSMZ cell viability assay (AID 1918977); also: nearly all actives have a fitted effect of over 45% in size
Method in brief: as §3

[9] = Quantitative High-Throughput drug screen in 47 multiple myeloma cell lines against the NCATS MIPE library collection: KMS20_JCRB cell viability assay (AID 1918973); also: nearly all actives have a fitted effect of over 45% in size
Method in brief: as §1

[10] = Quantitative High-Throughput drug screen in 47 multiple myeloma cell lines against the NCATS MIPE library collection: KMS27_JCRB cell viability assay (AID 1918970); also: nearly all actives have a fitted effect of over 30% in size
Method in brief: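 Luminescent ATP read-out (CellTiter-Glo, 5 min at room temperature) after 48 h compound exposure of 500 KMS27_JCRB cells per well; DMSO wells define full viability and media-only wells zero.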
Potency is read from the fitted curve at half-maximal effect.

CN(C)c1ccc(C2Nc3ccc4ccccc4c3C3=C2C(=O)CC(C)(C)C3)cc1Br (configuration not stated)
active: Potency [1] 5.9 µM | Potency [2] 5.9 µM | Potency [3] 16.6 µM | Potency [4] 14.8 µM

Cc1[nH]c(=O)c(C#N)cc1-c1ccc2nccn2c1
inactive: Potency [1] | Potency [2] | Potency [3] | Potency [5]

O=C1CCCC2=C1C(c1[nH]ncc1Cl)N=C(Nc1nc3ccccc3o1)N2 (configuration not stated)
active: Potency [1] 0.662 µM | Potency [6] 4.69 µM | Potency [2] 1.87 µM | Potency [4] 4.69 µM | Potency [5] 5.9 µM

COc1ccc(-c2c(-c3ccc(O)cc3O)n[nH]c2C)cc1
active: Potency [1] 27 µM | Potency [6] 27 µM | Potency [5] 19.1 µM

COc1cccc2cc(-c3nc(C4CCC(C(=O)O)CC4)n4ncnc(N)c34)[nH]c12 (configuration not stated)
active: Potency [1] 0.662 µM | Potency [6] 0.0743 µM | Potency [2] 0.166 µM | Potency [7] 0.469 µM | Potency [3] 0.662 µM | Potency [4] 0.662 µM | Potency [8] 0.418 µM | Potency [5] 0.187 µM

Cc1c(CCOc2ccc(C(=O)O)cc2)c2cc(Cl)ccc2n1C(c1ccccc1)c1ccccc1
active: Potency [1] 20.9 µM | Potency [4] 14.8 µM
inactive: Potency [2] | Potency [9] | Potency [5]

C[C@H](NC(=O)Cc1cc(F)cc(F)c1)C(=O)N[C@@H]1C(=O)N(C)c2ccccc2-c2ccccc21
inactive: Potency [6]
active: Potency [1] 5.26 µM | viability [7] 138% | Potency [5] 4.69 µM

NC(=O)C1CCCc2c1[nH]c1ccc(Cl)cc21 (configuration not stated)
active: Potency [6] 1.66 µM | Potency [2] 14.8 µM
inactive: Potency [1] | Potency [5]

O=C(O)COCCN1CCN(C(c2ccccc2)c2ccc(Cl)cc2)CC1 (configuration not stated)
inactive: Potency [1] | Potency [2] | Potency [8]

COc1ccc(-c2oc3cc(OC)ccc3c2C(=O)c2ccc(C#N)cc2)cc1
inactive: Potency [6] | Potency [9] | Potency [3] | Potency [8]
active: Potency [10] 2.09 µM | Potency [2] 10.5 µM | Potency [7] 1.32 µM

Cc1cccc(-c2nn(C(=S)Nc3ccccc3)cc2-c2ccnc3ccccc23)n1
active: Potency [3] 6.62 µM | Potency [4] 16.6 µM | Potency [5] 2.35 µM
inactive: Potency [10] | Potency [2]

Nc1ncnc2nc(-c3ccc(N4CCOCC4)nc3)cc(-c3cccc(Br)c3)c12
inactive: Potency [10] | Potency [2] | Potency [3]
active: Potency [5] 14.8 µM

O=C(O)CCc1ccc(NCc2cccc(Oc3ccccc3)c2)cc1
inactive: Potency [10] | Potency [2] | Potency [8] | Potency [5]

CN[C@@H](C)C(=O)N[C@H]1CCCC[C@H]2CC[C@@H](C(=O)N[C@@H](c3ccccc3)c3cn(CCCCc4ccc(CCCCn5cc([C@@H](NC(=O)[C@@H]6CC[C@@H]7CCCC[C@H](NC(=O)[C@H](C)NC)C(=O)N76)c6ccccc6)nn5)cc4)nn3)N2C1=O
active: Potency [10] 18.7 µM | Potency [2] 4.69 µM | Potency [9] 4.18 µM | Potency [5] 8.33 µM
inactive: Potency [6] | Potency [8]

COc1cc2nccc(Oc3ccc(NC(=O)NC4CC4)c(Cl)c3)c2cc1C(N)=O
active: Potency [10] 3.32 µM | Potency [6] 5.9 µM | Potency [2] 0.833 µM | Potency [9] 13.2 µM | Potency [3] 23.5 µM | Potency [8] 13.2 µM | Potency [5] 16.6 µM

Cc1ccnc(NS(=O)(=O)c2ccc(NC(=O)Nc3ccc(S(=O)(=O)Nc4nccc(C)n4)cc3)cc2)n1
inactive: Potency [5]
active: Potency [10] 20.9 µM | Potency [6] 6.62 µM | Potency [2] 20.9 µM

CCOc1cc(C=C2C(=O)N(c3ccccc3)N=C2C)cc(Cl)c1OCC(=O)OC
inactive: Potency [8]
active: Potency [1] 8.33 µM | Potency [3] 20.9 µM | Potency [5] 2.64 µM

CCOC(=O)N[C@@H]1CC[C@@H]2[C@@H](C1)C[C@H]1C(=O)O[C@H](C)[C@H]1[C@@H]2C=Cc1ccc(-c2cccc(F)c2)cn1
inactive: Potency [3] | Potency [8]
active: Potency [10] 18.7 µM | Potency [6] 20.9 µM | Potency [2] 14.8 µM

CCOc1cc(C(=O)Nc2ccc(Cl)c(-c3nc4ccccc4[nH]3)c2)cc(OCC)c1OCC
inactive: Potency [3] | Potency [8]
active: Potency [1] 10.5 µM | Potency [9] 1.48 µM | Potency [4] 20.9 µM

COc1c(Cl)cc2c([nH]c3cnccc32)c1NC(=O)c1cccnc1C
active: Potency [10] 11.8 µM | Potency [6] 14.8 µM | Potency [2] 20.9 µM | Potency [3] 13.2 µM | Potency [5] 0.743 µM
inactive: Potency [8]

Nc1cccc(S(=O)(=O)N2CCCN(S(=O)(=O)c3ccc4c(c3)OCCO4)CC2)c1
inactive: Potency [10] | Potency [2] | Potency [3] | Potency [8] | Potency [5]
